Screening data (PubChem BioAssay)
CHRM4 PAM: human M4 muscarinic receptor positive allosteric modulators, primary screen, CHO-K1 cells, Fluo-8 calcium fluorescence; CHO-K1 hM4/Gqi5, ACh EC20; 0% = ACh EC20, 100% = maximal ACh; activation, % at 3 µM; 0.4% of 360,000 active;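 active = activation above its plate's cutoff, the mean activation of sample wells plus 3 SD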
Target sequence (P08173 whole entry, looked up): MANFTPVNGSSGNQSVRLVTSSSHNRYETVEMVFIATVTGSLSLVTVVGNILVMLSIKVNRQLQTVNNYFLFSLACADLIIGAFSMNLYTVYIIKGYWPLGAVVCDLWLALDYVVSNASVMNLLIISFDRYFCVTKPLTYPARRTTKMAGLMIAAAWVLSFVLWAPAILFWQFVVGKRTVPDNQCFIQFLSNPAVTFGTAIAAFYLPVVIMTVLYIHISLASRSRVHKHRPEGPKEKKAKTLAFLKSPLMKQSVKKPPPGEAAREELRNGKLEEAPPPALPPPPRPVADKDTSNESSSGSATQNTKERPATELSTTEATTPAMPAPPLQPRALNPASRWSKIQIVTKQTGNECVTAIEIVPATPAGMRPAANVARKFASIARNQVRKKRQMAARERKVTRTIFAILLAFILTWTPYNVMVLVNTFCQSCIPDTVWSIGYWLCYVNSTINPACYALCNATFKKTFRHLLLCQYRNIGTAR
M1 ag parental: counter-screen for M1 agonists: effect in parental CHO-K1 cells. Fluo-8 calcium fluorescence; scaled to maximal ATP response, vehicle zero. activation, % at 3 µM. 0.48% of 360,000 active. AID 602248, 2012; in the data active = activation above about 15%;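 note: untransfected CHO-K1 host cells lacking M1 receptor as counterscreen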
CHRM4 antagonist: human M4 muscarinic receptor antagonists, primary screen, CHO cells, Fluo-8 calcium fluorescence; CHO-hM4 cells, ACh EC80; inhibition, % at 3 µM; 0.73% of 360,000 active; AID 624125, 2012;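 active = inhibition above its plate's cutoff, the mean inhibition of sample wells plus 3 SD, cut at about 27% in these data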;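 note: 0% = acetylcholine EC80 with DMSO and 100% = DMSO without agonist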
CHO-K1 Ca antag: M1 antagonist counterscreen hit in parental CHO-K1 cells | 0.6% of 360,000 active | inhibition, % at 3 µM | ATP-induced calcium, Fluo-8 fluorescence | AID 602250;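 active = inhibition above a per-plate cutoff, the plate's mean sample inhibition plus 3 SD, cut at about 24% in these data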;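 note: 0% = DMSO plus EC80 ATP and 100% = DMSO alone without ATP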
CHO-K1 Ca PAM: nonselective calcium activators in parental CHO-K1 cells, primary screen, counter-screen for M1 PAM project, cell-based, Fluo-8 calcium fluorescence, full deck, 1536-well; activation, % at 3 µM; ATP EC20; 0% at ATP EC20, 100% at ATP max; 0.02% of 360,000 active;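 active = activation above the run cutoff, the mean activation of all test compounds plus 3 SD, cut at about 40% in these data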;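 note: peak over basal fluorescence ratio in a 140 s read after ATP addition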
CHRM4 agonist: human M4 muscarinic receptor agonists, primary screen, CHO-K1 cells, Fluo-8 calcium fluorescence; Muscarinic acetylcholine receptor M4 (Homo sapiens), P08173; CHO-K1 hM4/Gqi5; vehicle 0%, full acetylcholine response 100%; activation, % at 3 µM; 0.14% of 360,000 active;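 active = activation above the run mean over all test wells plus 3 SD, cut at about 32% in these data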;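 note: peak over basal fluorescence ratio per well then scaled between controls; 0% = DMSO wells and 100% = acetylcholine at EC100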
* hit, by the source's call; ! = not active in a repeat. Compounds with a hit are over-represented: about 2% of the library has one in this group of screens.

SMILES	CHRM4 PAM	M1 ag parental	CHRM4 antagonist	CHO-K1 Ca antag	CHO-K1 Ca PAM	CHRM4 agonist
CCc1ccc(NC(=O)C(C)n2nc(C)c([N+](=O)[O-])c2C)cc1 (centres undefined)	10	1	-19	-18	17	2
CCCCOc1ccc(Br)cc1CSC(=N)N	-10	7	26*	34*	-15	10
CC1CCCN(C(=O)C(=O)Nc2ccc3nc4n(c(=O)c3c2)CCCCC4)C1 (centres undefined)	-8	6	-4	1	11	19
CC(NS(=O)(=O)c1ccc([N+](=O)[O-])cc1)C(c1cccs1)N1CCOCC1 (centres undefined)	-6	1	1	1	12	1
CCCCCCN1C=CC(=C/C=C(\C#N)C(=O)OCC)C=C1	-21	73*	36*	43*	-16	253*
CCOc1ccc(NC(=S)NCc2ccco2)cc1	1	17*	0	14	16	0
C=C[C@H]1CN2CC[C@H]1C[C@@H]2[C@@H](O)c1ccnc2ccc(OC)cc12	-9	4	12	25*!	-5	1
CCCCCn1nnc2c(=O)oc3ccccc3c21	28*	0	-5	9	-7	2
COc1ccc(NC(=O)Cn2cnc3sc(C)c(S(=O)(=O)N4CCOCC4)c3c2=O)cc1Cl	7	0	-3	-13	9	1
COCCCn1cc(CN2CC(N3CCN(C)CC3)CS2(=O)=O)nn1 (centres undefined)	6	0	-2	-12	17	1
O=C(O)CN1CCN(Cc2cccc(Cl)c2)C1=O	-1	0	-1	-12	13	0
CCCc1cc(=O)[nH]c2nnc(SCC(=O)NC3CCCCC3)n12	20	0	0	10	-3	1
CCOc1ccc(S(=O)(=O)n2c(C)nc3ccccc32)cc1	-7	1	3	-4	14	1
CC(C)(O)C#Cc1ccc(CN2CCN(C3CCCC3)C(CCO)C2)cc1 (centres undefined)	-44	3	28*	-19	12	1
CCCOc1ccc(-c2c(C(=O)N/N=C/c3ccc(OCC)cc3)nnn2-c2nonc2N)cc1	-3	-1	0	26*	-12	0
COc1ccc(NC(=O)N2c3ccccc3C(C)=CC2(C)C)cc1	-5	0	-1	7	-13	0
O=C(O)c1cnn(-c2nc(-c3cccc(F)c3)cs2)c1C(F)(F)F	-4	3	3	16	8	0
COC(=O)C1=C(N)Oc2cc(C)n(Cc3cccnc3)c(=O)c2C1c1ccccc1OC (centres undefined)	4	0	4	26*	-7	0
O=C(COC(=O)c1cc(-c2ccccc2)nc2ccccc12)NCC1CCCO1 (centres undefined)	-2	1	2	-9	2	1
CCC(=O)N1CCCN(S(=O)(=O)c2ccc(C)cc2)C1c1ccc(OC)cc1 (centres undefined)	4	0	-10	-5	2	2
COc1cc(C(=O)NCC(c2cccs2)N2CCOCC2)ccc1OCc1ccccc1 (centres undefined)	1	1	-8	27*	-12	4
CC(=O)COc1ccccc1OC(=O)c1ccco1	2	0	5	-2	12	0
O=S(=O)(c1cccs1)N1CCN(c2ccnc3cc(Cl)ccc23)CC1	-17	6	100*	2	-19	-1
COc1cccc(-c2nc(-c3ccc4c(c3)-c3ccccc3S4(=O)=O)c(-c3ccccc3)[nH]2)c1OC	-3	-1	7	27*	-9	0
COc1ccc(/C(C)=N/NC(=O)c2ccc(CSc3nncn3C)cc2)cc1	-3	15*	3	9	15	0
SMILES	CHRM4 PAM	M1 ag parental	CHRM4 antagonist	CHO-K1 Ca antag	CHO-K1 Ca PAM	CHRM4 agonist
COc1cccc(N2CCN(C(=O)CC(C)(C)CC3=NS(=O)(=O)c4ccccc4N3)CC2)c1	-15	14	1	2	-13	26
COc1cc(O)oc1C=Nc1ccc(Cl)cc1	17*	0	-17	-13	13	1
Cc1cccc2cc(CN(CCN3CCOCC3)C(=O)Nc3ccccc3F)c(=O)[nH]c12	2	1	4	30*	-14	3
COc1cc(/C=C2/SC(=Nc3ccc(O)cc3)NC2=O)cc(OC)c1O	-3	4	0	-17	16	9
CC(C[N+](C)(C)C)OC(=O)C1(c2ccccc2)CCCC1 (centres undefined)	-44	1	22	-11	17	1
COc1ccccc1COCC(O)CNCCc1ccc(C(F)(F)F)cc1 (centres undefined)	-9	16*	2	-12	11	9
O=S(=O)(NN1CCOCC1)c1ccc(Cl)s1	6	0	-5	3	-4	2
O=C(Nc1ccc(OC(=O)c2ccco2)cc1)c1ccco1	7	0	2	28*	-5	2
O=C1c2ccccc2C(=O)N1CN(C(=O)c1ccccc1)c1ccc(O)cc1	-4	22*	1	12	6	0
CC(C)(C)NC(=O)CSc1nnc(-c2ccncc2)o1	19	0	0	25*	1	4
CCOC(=O)c1c(NC(=S)N2CCN(C)CC2)sc2c1CCN(C(=O)OCC)C2	12*	0	-26	-16	5	-1
COC(=O)c1sccc1NC(=O)CC1C(=O)NCCN1C(=O)Nc1ccc(C(F)(F)F)cc1 (centres undefined)	2	1	-16	-8	15	2
N/C(=N/OC(=O)c1ccccc1Cl)c1ncc([N+](=O)[O-])s1	-3	1	3	-3	11	1
Cc1ccc(-c2ccc(/C=N\NC(=O)c3cc4c(ccc5ccccc54)o3)o2)cc1[N+](=O)[O-]	0	0	1	-3	9	0
Cc1ccc(C(=O)NCCNS(C)(=O)=O)cc1	-13	4	-10	2	7	10
O=C(N/N=C/c1ccco1)c1cccc([N+](=O)[O-])c1	28*	0	1	-1	9	1
CCOC(=O)N1CCN(C(=O)c2ccc(NC(C)=O)cc2)CC1	-1	0	2	-17	15	1
CC1=C(NCCc2ccccc2)CCC1=O	2	1	-6	-7	19	1
